Results on 28 compounds are retold here after PubChem BioAssay AID504333 (National Center for Advancing Translational Sciences (NCATS), 2011).

The structures appear in SMILES notation. Hit rate of the full screen: of about 360,000 compounds, about 16,000 (4.4%) were called active. Not shown: some 9% with an inconclusive outcome. The entries come from a sample that favours actives as a whole. Values without a mark were called inactive. The call rests on the fitted dose curve; in most records, active means well fitted inhibition curve with a large enough effect; inconclusive means small, poorly fitted or top-dose-only effect; inactive means no such curve, though single readings can be large or run the other way.
On the % scale 0 is the no-effect control and ±100 the full control effect; potency means the concentration at half of the fitted maximal effect.

Sequence of Bromodomain adjacent to zinc finger domain protein 2B (Homo sapiens) (Q9UIF8 whole entry, looked up, the tested form may be a part): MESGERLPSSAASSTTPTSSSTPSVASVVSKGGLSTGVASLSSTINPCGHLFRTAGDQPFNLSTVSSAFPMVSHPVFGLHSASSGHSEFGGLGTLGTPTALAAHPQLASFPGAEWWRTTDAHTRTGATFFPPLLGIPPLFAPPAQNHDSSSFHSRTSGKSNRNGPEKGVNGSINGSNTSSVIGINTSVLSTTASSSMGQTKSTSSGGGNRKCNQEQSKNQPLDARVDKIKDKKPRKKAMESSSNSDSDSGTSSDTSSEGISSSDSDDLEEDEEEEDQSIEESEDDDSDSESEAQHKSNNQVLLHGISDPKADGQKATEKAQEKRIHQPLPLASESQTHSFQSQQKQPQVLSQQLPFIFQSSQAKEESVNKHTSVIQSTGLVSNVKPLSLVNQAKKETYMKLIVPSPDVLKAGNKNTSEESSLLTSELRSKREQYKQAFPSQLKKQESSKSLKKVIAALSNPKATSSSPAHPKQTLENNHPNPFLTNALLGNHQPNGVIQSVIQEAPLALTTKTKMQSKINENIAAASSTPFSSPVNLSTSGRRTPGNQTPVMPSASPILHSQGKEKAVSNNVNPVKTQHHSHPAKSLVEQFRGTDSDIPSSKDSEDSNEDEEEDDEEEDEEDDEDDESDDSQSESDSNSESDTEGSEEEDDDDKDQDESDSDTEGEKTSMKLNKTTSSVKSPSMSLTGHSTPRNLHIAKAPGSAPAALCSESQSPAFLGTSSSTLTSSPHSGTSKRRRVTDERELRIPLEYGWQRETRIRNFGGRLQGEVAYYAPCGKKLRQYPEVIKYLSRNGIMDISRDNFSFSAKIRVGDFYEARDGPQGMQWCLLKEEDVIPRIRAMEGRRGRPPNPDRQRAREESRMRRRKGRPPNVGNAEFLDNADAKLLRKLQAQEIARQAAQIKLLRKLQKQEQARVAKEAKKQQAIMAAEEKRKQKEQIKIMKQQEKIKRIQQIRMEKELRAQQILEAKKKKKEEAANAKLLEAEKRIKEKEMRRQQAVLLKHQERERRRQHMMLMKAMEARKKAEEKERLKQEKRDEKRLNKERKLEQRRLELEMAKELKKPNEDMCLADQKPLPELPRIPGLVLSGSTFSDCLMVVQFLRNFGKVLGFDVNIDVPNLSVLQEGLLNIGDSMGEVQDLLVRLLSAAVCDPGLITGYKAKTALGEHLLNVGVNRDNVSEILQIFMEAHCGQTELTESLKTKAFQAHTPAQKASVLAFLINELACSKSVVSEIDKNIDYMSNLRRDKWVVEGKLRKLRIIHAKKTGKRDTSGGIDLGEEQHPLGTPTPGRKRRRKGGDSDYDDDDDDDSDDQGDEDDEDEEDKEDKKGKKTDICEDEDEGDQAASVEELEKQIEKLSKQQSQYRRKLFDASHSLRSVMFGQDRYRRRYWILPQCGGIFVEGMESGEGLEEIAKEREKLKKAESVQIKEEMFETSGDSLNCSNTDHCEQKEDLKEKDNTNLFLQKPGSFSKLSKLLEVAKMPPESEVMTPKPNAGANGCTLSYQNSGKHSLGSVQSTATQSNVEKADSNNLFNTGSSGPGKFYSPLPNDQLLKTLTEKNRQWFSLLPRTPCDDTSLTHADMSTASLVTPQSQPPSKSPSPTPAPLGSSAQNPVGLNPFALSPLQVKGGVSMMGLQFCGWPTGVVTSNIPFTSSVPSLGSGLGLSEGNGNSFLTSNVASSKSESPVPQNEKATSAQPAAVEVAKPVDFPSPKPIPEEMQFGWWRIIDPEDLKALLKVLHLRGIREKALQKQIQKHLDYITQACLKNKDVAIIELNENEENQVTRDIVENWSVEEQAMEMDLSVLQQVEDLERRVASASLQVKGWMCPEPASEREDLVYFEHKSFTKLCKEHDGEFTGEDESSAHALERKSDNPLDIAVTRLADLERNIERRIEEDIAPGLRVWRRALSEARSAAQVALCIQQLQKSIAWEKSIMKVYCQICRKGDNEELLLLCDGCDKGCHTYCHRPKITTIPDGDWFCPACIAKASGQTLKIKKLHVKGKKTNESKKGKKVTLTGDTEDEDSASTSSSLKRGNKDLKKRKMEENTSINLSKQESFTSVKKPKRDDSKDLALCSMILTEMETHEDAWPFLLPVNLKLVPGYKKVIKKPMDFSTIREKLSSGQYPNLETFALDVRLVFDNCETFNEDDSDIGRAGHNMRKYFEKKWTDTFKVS

The assay has as its target Bromodomain adjacent to zinc finger domain protein 2B (Homo sapiens) (UniProt Q9UIF8). As to the kind of experiment: qHTS Assay for Inhibitors of BAZ2B. Further: nearly all actives have a fitted effect of over 60% in size. As to conditions: AlphaScreen BAZ2B-H3K14Ac peptide displacement; series mostly up to 114 µM; activity change, negative = inhibition: at the top concentration. The method, boiled down:
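Complex of BAZ2B and biotin-H3K14Ac (50 nM apiece) forms over 30 min at RT, then faces library compounds up to 110 uM for another 30 min; AlphaScreen beads added, 20 min dark incubation, luminescence read.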
In general terms: In qHTS, concentration-response curves come from the screen itself.
For `O=C(C1=C(O)C(=O)N(Cc2ccccc2)C1c1ccco1)c1ccco1` (stereo not drawn), the “activity change, negative = inhibition” value is -32.8%.
The same measure, in the same setting: with `Cc1cc(C)nc(N/N=C/c2ccc([N+](=O)[O-])o2)n1` the figure was -25.2%; with `CCOC(=O)c1cc(NC(=O)c2ccc(F)cc2)c(=O)n2c1oc1ccccc12`, -12%; with `Cc1ccccc1CSc1nnc(-c2cccnc2)n1N`, 1.75%.
Still for that read-out and setting: in the case of `Fc1ccccc1OCCCCn1cncn1` it was 0.584%.
Turning to `CCC(=C/c1sc2ccc3ccccc3c2[n+]1C)/C=C1\Sc2ccc3ccccc3c2N1C`, the Potency is 50.1 µM (active).
Take `COc1ccc(-c2nc3c(c(SCC(=O)Nc4ccc(C(=O)O)cc4)n2)Cc2ccccc2O3)cc1`: the Potency was 8.91 µM (active).
As for `Cc1ccccc1-c1nc(SCC(=O)N(C)c2ccccc2)c2c(=O)n(C)c(=O)n(C)c2n1`, the “activity change, negative = inhibition” value was 2.53%.
`O=C(O)c1n[nH]nc1-c1ccccc1`: the Potency was 56.2 µM (active).
For the compound `Cc1ccc(CN2CCN(c3ncccn3)CC2)c(C)c1`, the Potency is 50.1 µM (active).
`O=C(Nc1ccccc1)/C(=C\c1ccco1)NC(=O)c1ccco1`: the “activity change, negative = inhibition” value is -17.7%.
For the compound `COc1cc(NC(=O)Cn2nc(-c3ccc(C)c(C)c3)ccc2=O)cc(OC)c1`, the “activity change, negative = inhibition” value is -3.69%.
On the same count and under the same terms, with `Cc1cccc(C(=O)N2CCc3cc(CNC(=O)Cc4ccc(F)cc4)ccc32)c1` the figure was -4.43%.
On the same count and under the same terms, in the case of `CC(CCCc1ccccc1)NC(=O)c1nn(-c2ccc(Cl)cc2)nc1CO` (stereo not drawn) it was 19.6%; in that of `CCCCc1nn2c(=O)cc(COC(=O)c3ccc(NC(=O)c4ccccc4C)cc3)nc2s1`, -9.26%; in that of `O=C(CSCc1ccc(Cl)cc1)N1CCN(Cc2ccc3c(c2)OCO3)CC1`, -13.9%.
Still for that read-out and setting: with `CCS(=O)(=O)N1CCc2cc(C(=O)N3CCN(c4ccccc4OC)CC3)ccc21` the figure was -2.3%.
Consider `CCc1ccccc1NC(=O)CSc1nc(C)c(C(=O)Nc2ccccc2)c(-c2ccc(Cl)cc2)c1C#N`, for which the “activity change, negative = inhibition” value is 0.0077%.
On the same count and under the same terms, in the case of `Cc1ccc(/C=C2\SC(=S)N(CCC(=O)Nc3ccc(O)cc3)C2=O)cc1` it was 0.0674%.
Still for that read-out and setting: in the case of `CN(C)S(=O)(=O)N1CCN(c2ccc([N+](=O)[O-])cc2)CC1` it was -21.5%; in that of `COc1ccc(-c2cccc(NS(=O)(=O)c3cc(C)c(OC)c(C)c3C)c2)nn1`, -32%.
For the compound `COc1ccc(CCC(=O)NCc2ccc3c(c2)CCN3C(=O)c2ccc(F)cc2)cc1`, the “activity change, negative = inhibition” value is -1.32%.
The same measure, in the same setting: with `COc1ccccc1OCCCn1c(-c2ccc(Cl)cc2)nc2ccccc2c1=O` the figure was 3.81%; with `CCCN(CCC)C(=O)C1CCCN(c2ncnc3c2nc2n3CCCCC2)C1` (stereo not drawn), 0.133%.
Consider `O=C(Nc1ccc(Br)cc1)c1ccc(Br)c(S(=O)(=O)NCc2ccccc2)c1`, for which the “activity change, negative = inhibition” value is -1.45%.
On the same count and under the same terms, with `Cc1ccc(C(=O)NCCSc2c(C)[nH]c3ccccc23)cc1C` the figure was -34.8%; with `CNC(=O)c1cc2c(ccc3ccccc32)oc1=N`, 4.85%; with `COc1cc(-c2nn3c(-c4cccc(C)c4)nnc3s2)cc(OC)c1OC`, -1.78%.
